Most compounds without a hit are left out; they make up all but 2.9% or so of the library.
EBNA-1 inh: blocks EBNA-1 binding to DNA; EBNA-1 DNA binding, fluorescence polarization; inhibition, % at 14.8 µM; hit rate 0.34% among 300,000; AID 1950; in the data active = inhibition above about 28%
PAFAH1B2 inh: blocks human PAF acetylhydrolase 1b catalytic subunit 2; hit rate 1.2% among 340,000; recombinant PAFAH1B2, FP-rhodamine activity probe, fluorescence polarization; inhibition, % at 3.39 µM;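 active = inhibition above the mean of all tested compounds plus 3 SD, cut at about 24% in these data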;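 note: 0% = enzyme with DMSO and 100% = wells lacking PAFAH1B2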
Target sequence (P68402 whole entry, looked up): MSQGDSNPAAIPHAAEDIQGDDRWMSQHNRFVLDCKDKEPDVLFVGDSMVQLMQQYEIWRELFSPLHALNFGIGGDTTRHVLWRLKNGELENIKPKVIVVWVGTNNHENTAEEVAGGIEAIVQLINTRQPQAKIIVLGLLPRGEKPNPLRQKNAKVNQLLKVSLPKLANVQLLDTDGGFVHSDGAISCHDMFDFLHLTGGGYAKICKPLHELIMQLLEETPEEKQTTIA
pPAFAH inh: pPAFAH (human) enzyme inhibition; hit rate 1.5% among 330,000; inhibition, % at 3.39 µM; Q13093; recombinant pPAFAH, FP-rhodamine probe fluorescence polarization;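 active = inhibition above the mean inhibition across the screen plus 3 SD, cut at about 25% in these data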;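 note: inhibitors block binding of the rhodamine activity-based probe so polarization drops; 0% = enzyme with DMSO and 100% = wells lacking pPAFAH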
Target sequence (Q13093 whole entry, looked up): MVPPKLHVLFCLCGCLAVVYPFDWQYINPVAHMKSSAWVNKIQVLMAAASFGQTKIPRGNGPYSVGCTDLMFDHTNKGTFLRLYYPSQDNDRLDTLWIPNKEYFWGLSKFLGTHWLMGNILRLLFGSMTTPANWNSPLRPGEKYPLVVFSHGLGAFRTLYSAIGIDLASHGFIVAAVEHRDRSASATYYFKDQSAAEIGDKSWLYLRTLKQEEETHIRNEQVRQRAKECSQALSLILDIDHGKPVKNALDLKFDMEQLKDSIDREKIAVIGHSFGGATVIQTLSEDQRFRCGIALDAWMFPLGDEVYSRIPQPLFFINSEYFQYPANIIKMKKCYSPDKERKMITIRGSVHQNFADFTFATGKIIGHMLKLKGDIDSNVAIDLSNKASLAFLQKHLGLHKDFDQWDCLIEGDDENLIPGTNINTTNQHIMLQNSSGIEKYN
PAFAH2 FP inh: inhibitors of human PAFAH2; Q99487; recombinant PAFAH2, FP-rhodamine activity probe, fluorescence polarization; inhibition, % at 3.39 µM; hit rate 0.99% among 340,000; AID 492956;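 active = inhibition above the mean over all tested compounds plus 3 SD, cut at about 30% in these data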;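 note: inhibitors block probe labeling of enzyme so polarization drops; 0% = enzyme with DMSO and 100% = wells lacking PAFAH2 protein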
ZTA DNA inh: ZTA (EBV) inhibition in EBNA-1 counter-screen. P03206. ZTA-DNA binding, fluorescence polarization. inhibition, % at 11 µM. hit rate 0.15% among 320,000; in the data active = inhibition above about 33%
PAFAH1B3 FP inh: PAFAH1B3 (human) inhibition; recombinant PAFAH1B3, FP-rhodamine probe, fluorescence polarization; inhibition, % at 3.39 µM; hit rate 0.28% among 340,000; AID 492972;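 active = inhibition above the screen-wide average of all tested compounds plus 3 SD, cut at about 25% in these data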;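 note: 0% = enzyme with DMSO only and 100% = wells lacking PAFAH1B3 protein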
* marks the source's active call; other numbers are inactive results; nt = no result given.

SMILES | EBNA-1 inh | PAFAH1B2 inh | pPAFAH inh | PAFAH2 FP inh | ZTA DNA inh | PAFAH1B3 FP inh
O=C(O/N=C1/CCSc2ccccc21)c1ccccc1 | -7.2 | 18.2 | -0.1 | 40.8* | -3.9 | 4.0
O=C(COC(=O)c1ccc(-n2cnnn2)cc1)c1ccc(Br)cc1 | nt | -2.1 | nt | -1.8 | nt | -2.4
COc1cc2c(cc1NC(=O)CSc1nccn1C)oc1ccccc12 | -11.1 | 0.7 | 2.4 | 6.3 | 8.3 | 4.1
C=CCOn1c(=O)c(-c2ccc(OC)cc2)[n+]([O-])c2ccccc21 | -5.6 | 4.0 | 32.8* | 11.8 | -6.9 | 7.6
O=C(CN(Cc1ccccc1)C(=O)c1csnn1)NCc1ccccc1 | 1.6 | 2.8 | 0.1 | -7.2 | 18.7 | -11.2
CCOC(=O)c1cc(C#N)c(SCC(=O)O)[nH]c1=O | 5.1 | 1.9 | 31.8* | -5.6 | 0.8 | 31.4*
NC(=O)c1ccc(/C(N)=N/S(=O)(=O)c2cc(C(F)(F)F)cc(C(F)(F)F)c2)cc1 | 7.1 | nt | -3.0 | nt | 1.7 | nt
Cc1ccc(NC(=O)Cn2nc(C(=O)O)c3ccccc3c2=O)cc1S(=O)(=O)N1CCCCCC1 | nt | 0.5 | nt | -5.5 | nt | 3.1
O=C(CSCc1ccc(Br)cc1)N1CCOCC1 | 4.1 | 26.3* | 4.7 | 4.5 | -18.9 | 2.8
O=C(CS(=O)CC(=O)NC12CC3CC(CC(C3)C1)C2)Nc1ccc(F)cc1 (configuration not stated) | -12.7 | 11.6 | 3.4 | 1.1 | 1.9 | -1.6
CC1CCC(NC(=O)c2cccc(S(=O)(=O)N3CCN(C)CC3)c2)CC1 (configuration not stated) | -5.0 | 25.5* | 3.6 | 4.7 | -8.4 | 3.6
Cc1cccc(/N=C/c2nc(-c3ccccc3Br)oc2O)n1 | -9.3 | 3.9 | 31.8* | 65.8* | -18.8 | 2.6
Nc1c(S(=O)(=O)c2cccc(Cl)c2)c2nc3ccccc3nc2n1/N=C/c1ccc(O)c(O)c1 | 8.5 | nt | 71.3* | nt | -22.6 | nt
CC(C)C(=O)Nc1csc(C(F)(F)F)c1-c1ccccc1 | -8.5 | 27.2* | 4.4 | 0.7 | 0.5 | 0.0
COc1ccc(S(=O)(=O)N2Cc3ccccc3CC2C(=O)Nc2ccc3c(c2)OCO3)cc1 (configuration not stated) | 3.9 | 6.2 | 8.7 | -5.8 | 24.0 | -2.9
Brc1cc2c(cc1/C=N/Nc1nc3ccccc3s1)OCO2 | -18.9 | 5.8 | -3.0 | 2.5 | -3.9 | 8.8
O=C(NC(=S)N1CCN(c2ccc(C(F)(F)F)cc2[N+](=O)[O-])CC1)c1cccs1 | 12.8 | 1.7 | 33.8* | 4.2 | 18.4 | -2.6
O=C(COC(=O)COc1cccc(F)c1)NCCC1=CCCCC1 | 6.7 | 5.9 | 12.2 | 4.5 | -8.9 | 3.5
Cc1cc(OCC(=O)OCC(=O)NCc2ccco2)ccc1Cl | -4.9 | 3.9 | 10.9 | -2.6 | -2.3 | 2.6
O=C(Nc1ccc(S(=O)(=O)NC2=NCCCCC2)cc1)c1cc(S(=O)(=O)N2CCOCC2)ccc1F | 0.1 | 1.7 | 3.9 | -9.1 | 2.0 | 10.8
O=c1ccc2ccc(Oc3ccc([N+](=O)[O-])cc3Cl)cc2o1 | 6.3 | 0.7 | 30.4* | 0.8 | -2.9 | 3.8
Cc1nnc(-c2cccc(Br)c2)c2cn(-c3ccccc3)nc12 | 6.3 | 6.1 | 24.6* | -6.0 | -15.8 | 7.1
CC(C)(C)CC(C)(C)c1ccc(O)c(CN2CCN(CCC#N)CC2)c1 | 0.0 | 41.5* | 10.9 | -4.3 | 2.4 | -1.1
O=C(CN1C(=O)S/C(=C\c2cc(Cl)c(O)c(Cl)c2)C1=O)Nc1ccccc1 | -7.2 | 1.4 | 25.5* | 11.9 | -3.9 | 15.0
CCCCC1CN2CCc3c([nH]c4ccccc34)C2(C)C1 (configuration not stated) | -2.3 | 0.6 | -1.2 | -4.4 | 6.0 | 8.3
SMILES | EBNA-1 inh | PAFAH1B2 inh | pPAFAH inh | PAFAH2 FP inh | ZTA DNA inh | PAFAH1B3 FP inh
CC1CCN(C(=O)CNS(=O)(=O)c2ccc(Br)s2)CC1 | 10.2 | 23.2 | 8.8 | 14.4 | 10.9 | 1.3
CCCc1ccc2oc(C(=O)N3CCC(C(N)=O)(N4CCCCC4)CC3)c(C)c2c1 | -0.1 | 0.4 | 2.8 | 0.2 | 16.3 | 8.0
CC(=O)c1ccc(NC(=S)NC2CCCC(C)C2C)cc1 (configuration not stated) | 9.9 | 7.9 | 33.8* | -2.7 | 21.1 | 3.3
O=C(Cc1ccccc1)NCCSCc1ccc(Cl)cc1 | 1.1 | 28.8* | 24.3 | 4.6 | -0.8 | 11.9
CCOc1ccc(CCNC(=O)c2ccc3c(=O)[nH]c4c(C(=O)NC(C)C)sc(=S)n4c3c2)cc1 | 2.1 | 12.1 | 29.1* | 29.2 | -19.1 | 15.1
COc1ccc(C(=O)OCC(=O)Nc2ccc(OC(F)F)cc2)c(OC)c1 | -1.2 | 4.7 | 32.9* | 67.8* | -11.3 | 7.3
COCCCn1c(SCc2ccc(OC)cc2)nc2cc(OC)c(OC)cc2c1=N | 2.4 | 6.9 | 25.4* | 4.7 | 21.7 | 11.9
O=C(CCNC(=O)c1ccc(Br)cc1)Nc1ccc(S(=O)(=O)Nc2ncccn2)cc1 | 5.0 | 2.3 | 27.9* | 7.1 | -10.3 | 4.8
CN(C(=O)COC(=O)c1ccccc1C(=O)N1CCN(c2ccccc2)CC1)c1ccccc1 | -2.8 | 0.2 | 4.1 | -0.7 | -4.2 | 5.1
O=C(COC(=O)c1cccs1)c1ccccc1 | -6.2 | 4.1 | 9.3 | 33.9* | -6.1 | 13.7
CC(C)Cn1c(C23CC4CC(CC(C4)C2)C3)n[nH]c1=S | -9.8 | 28.1* | -1.6 | 5.2 | -11.0 | -1.1
COc1cc(/C=N/Nc2ccccc2[N+](=O)[O-])ccc1OC(=O)c1ccccc1F | 4.0 | -0.4 | 2.6 | -8.5 | -15.4 | -2.4
Cc1ccnc(NC(=O)c2cccc(NC(=O)c3ccccc3C)c2)c1 | 2.3 | -1.3 | -7.2 | 0.8 | 1.2 | -1.4
Clc1ccc(CN2CCN(c3ncccn3)CC2)c(Cl)c1 | -3.4 | -1.8 | 0.8 | -3.4 | -5.2 | 12.0
OCC1(CO)CCCC(CO)(CO)C1O | nt | 3.9 | nt | 0.7 | nt | 6.1
Cc1ccc(SCC(=O)NC(C)c2ccccc2)cc1 (configuration not stated) | -11.4 | 34.4* | -4.1 | -0.3 | -13.1 | 0.2
O=C(COC(=O)c1ccccc1F)NNC(=O)c1ccccc1 | -2.5 | 7.9 | 8.9 | -0.6 | 2.0 | 10.1
CCCCn1c(N)c(N(CC(C)C)C(=O)CN2C(=O)NC3(CCC(C(C)(C)CC)CC3)C2=O)c(=O)[nH]c1=O (configuration not stated) | nt | 31.3* | nt | -0.5 | nt | 6.7
O=C(c1ccco1)N1N=C(c2ccc(Br)cc2)CC1c1ccco1 (configuration not stated) | nt | 1.8 | 10.8 | 0.8 | 8.8 | 5.3
Cc1noc(/C=C/c2ccco2)c1S(=O)(=O)N1CCC(C(=O)N2CCc3ccccc3C2)CC1 | -3.9 | 0.8 | 30.0* | -12.2 | -13.5 | 2.3
COC(=O)CCC(=O)OC1(C)C(=O)C2=CN(Cc3ccco3)C(c3ccc(OC)cc3)=CC2=C(Br)C1=O (configuration not stated) | 11.4 | nt | 24.9* | nt | 4.9 | nt
O=C(c1ccccc1)N1CCC(CC2CC(c3cccc(Br)c3)=NO2)(C(=O)NCC2CCCCC2)CC1 (configuration not stated) | -5.7 | 0.8 | 25.9* | -1.1 | 3.3 | -7.0
